The source of these data is PMC5540273 (PLoS ONE, 2017).
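Also: KINOMEscan kinase panel screen.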

The subject of the test is FLT3. The settings on record: concentration: 1 μM, replicates: in singlicate; n = 1.
For the compound `FC(F)(F)c1ccc(/C=C/c2cncnc2Nc2ccc3[nH]c(Cc4ccccc4)nc3c2)cc1` [GW709199], the “%Inh” value came out at 19%.

Consider `CN(C)Cc1ccc(-c2ccc3c(Nc4ccc(Oc5ccccn5)cc4)ccnc3c2)o1` [GW567148], for which the “%Inh” value is recorded as 95.5%.

As to `Cc1ccc(F)c(C(=O)Nc2cccc(-c3nn4ccccc4c3-c3ccnc(Nc4cccc(F)c4)n3)c2)c1F` [GSK361061], the “%Inh” value was 78%.

Take `Cc1occc1-c1ncc(OC[C@@H](N)Cc2c[nH]c3ccccc23)cc1-c1ccc2[nH]nc(C)c2c1.O=C(O)C(F)(F)F` [GSK682037]: the “%Inh” value is 0%.

For `CN(C)S(=O)(=O)c1cc(-c2ccc3nccc(-c4cccc(S(N)(=O)=O)c4)c3c2)cnc1N` [GSK1669921], the “%Inh” value was 1%.

As for `COCCOCCOc1cc2ncc3c4ccc(C#N)cc4[nH]c3c2cc1OC`, the “%Inh” value is on record as 99.5%.

As for `COc1cccc(C2=C(Nc3ccc(Cl)c(C(=O)O)c3)C(=O)NC2=O)c1` [SB-390769], the “%Inh” value was 0%.

Take `Oc1cc(Nc2ccnc3cc(I)ccc23)ccc1F` [GW552771]: the “%Inh” value is recorded as 0%.

With `Cc1ccc(S(=O)(=O)Nc2ccc(Nc3nccc(Nc4cccc5[nH]ncc45)n3)cc2)cc1` [GSK581271], the “%Inh” value is 28%.

For `Cc1ccc(C(=O)N2CC[C@@H](O)C2)cc1-n1c(C)cc(OCc2ccc(F)cc2F)c(Br)c1=O`, the “%Inh” value turned out to be 14%.

With `COC(=O)Nc1nc2cc(Oc3ccc(NC(=O)Nc4cc(C(F)(F)F)ccc4F)cn3)ccc2[nH]1.Cl.Cl` [GW681170], the “%Inh” value is recorded as 99.1%.

Take `COc1cc(Nc2nccc(N3CCC(NC(=O)c4cc5ccccc5s4)C3)n2)cc(OC)c1OC` (stereo not drawn) [GSK1379760]: the “%Inh” value stood at 33%.
